Laboratory results taken from publication PMC7862700, “An all-to-all approach to the identification of sequence-specific readers for epigenetic DNA modifications on cytosine”.

Experiments:
Test in all cases: DAPPL (digital affinity profiling via proximity ligation, sequencing); 10 mM Tris-HCl pH 7.5, 50 mM NaCl, 1 mM DTT, 4% glycerol, room temperature, 30 min; GST-TFs on glutathione beads, 16-mer random dsDNA library, 0.1% formaldehyde crosslink after washing; high values mean tight binding
Conditions in all cases: protein: recombinant; tags: N-terminal GST; dsDNA, one strand shown
ETV1 = ETV1 (Homo sapiens, UniProt P50549 1-477)
ETV1, sequence (P50549 whole entry, the tested form may be a part): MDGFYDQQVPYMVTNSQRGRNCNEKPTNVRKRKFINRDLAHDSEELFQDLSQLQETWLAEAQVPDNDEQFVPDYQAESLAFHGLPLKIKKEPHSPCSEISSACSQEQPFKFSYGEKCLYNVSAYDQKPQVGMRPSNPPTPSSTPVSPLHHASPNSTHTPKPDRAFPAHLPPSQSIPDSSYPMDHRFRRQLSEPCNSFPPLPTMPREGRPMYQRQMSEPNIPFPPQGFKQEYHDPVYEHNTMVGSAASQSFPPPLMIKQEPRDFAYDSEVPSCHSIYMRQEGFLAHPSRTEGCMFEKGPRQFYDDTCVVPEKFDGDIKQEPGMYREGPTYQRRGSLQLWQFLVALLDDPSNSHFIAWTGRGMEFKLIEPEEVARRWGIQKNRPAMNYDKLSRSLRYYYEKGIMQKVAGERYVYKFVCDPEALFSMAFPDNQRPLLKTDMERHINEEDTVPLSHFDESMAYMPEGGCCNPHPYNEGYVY
Summary of the method: (§1)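 Binding signal is each hexamer's read frequency for a factor divided by its frequency in the tag-only sample. The factors were GST-fused human transcription factors from yeast, captured on glutathione beads, DNA-barcoded and pooled with that sample. Pools were incubated with 200 nmole of a random double-stranded 16-mer DNA library in Tris/NaCl/DTT/glycerol buffer at room temperature for 30 min, then washed, crosslinked with 0.1% formaldehyde, proximity-ligated with BsaI/T4 ligase (1 h, 37 °C), PCR-amplified and sequenced on an Illumina NextSeq500.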

ERF = molecular target: T1, ERF (Homo sapiens, UniProt P50548 1-548)
T1 sequence: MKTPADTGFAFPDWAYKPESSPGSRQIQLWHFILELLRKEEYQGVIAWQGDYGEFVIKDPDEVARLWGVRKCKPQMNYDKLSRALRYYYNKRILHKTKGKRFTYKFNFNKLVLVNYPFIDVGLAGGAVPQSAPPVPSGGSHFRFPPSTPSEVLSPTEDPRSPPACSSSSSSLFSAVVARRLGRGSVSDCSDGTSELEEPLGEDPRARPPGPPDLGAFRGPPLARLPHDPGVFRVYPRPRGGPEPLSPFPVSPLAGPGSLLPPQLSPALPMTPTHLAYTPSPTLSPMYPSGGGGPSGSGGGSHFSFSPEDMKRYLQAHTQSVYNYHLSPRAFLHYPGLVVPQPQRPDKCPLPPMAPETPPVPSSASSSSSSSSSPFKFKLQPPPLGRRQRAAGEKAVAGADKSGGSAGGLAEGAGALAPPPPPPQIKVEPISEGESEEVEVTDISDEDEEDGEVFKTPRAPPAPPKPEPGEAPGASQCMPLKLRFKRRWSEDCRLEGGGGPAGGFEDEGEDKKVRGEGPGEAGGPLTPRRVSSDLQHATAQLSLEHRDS
Summary of the method: as §1

ETV3L = molecular target: T2, ETV3L (Homo sapiens, UniProt Q6ZN32 1-361)
T2 sequence: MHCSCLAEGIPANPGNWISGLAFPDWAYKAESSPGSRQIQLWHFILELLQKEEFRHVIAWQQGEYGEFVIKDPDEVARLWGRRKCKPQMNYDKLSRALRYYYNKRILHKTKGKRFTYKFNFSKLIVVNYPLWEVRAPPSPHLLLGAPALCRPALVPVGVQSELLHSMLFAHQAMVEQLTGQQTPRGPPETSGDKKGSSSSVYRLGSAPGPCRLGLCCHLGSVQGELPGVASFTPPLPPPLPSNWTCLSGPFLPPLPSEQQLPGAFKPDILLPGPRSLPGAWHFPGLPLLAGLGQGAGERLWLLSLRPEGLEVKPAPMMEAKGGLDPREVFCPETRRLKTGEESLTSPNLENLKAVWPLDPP
Summary of the method: as §1

ETS2 = molecular target: T3, ETS2 (Homo sapiens, UniProt P15036 1-469)
T3 sequence: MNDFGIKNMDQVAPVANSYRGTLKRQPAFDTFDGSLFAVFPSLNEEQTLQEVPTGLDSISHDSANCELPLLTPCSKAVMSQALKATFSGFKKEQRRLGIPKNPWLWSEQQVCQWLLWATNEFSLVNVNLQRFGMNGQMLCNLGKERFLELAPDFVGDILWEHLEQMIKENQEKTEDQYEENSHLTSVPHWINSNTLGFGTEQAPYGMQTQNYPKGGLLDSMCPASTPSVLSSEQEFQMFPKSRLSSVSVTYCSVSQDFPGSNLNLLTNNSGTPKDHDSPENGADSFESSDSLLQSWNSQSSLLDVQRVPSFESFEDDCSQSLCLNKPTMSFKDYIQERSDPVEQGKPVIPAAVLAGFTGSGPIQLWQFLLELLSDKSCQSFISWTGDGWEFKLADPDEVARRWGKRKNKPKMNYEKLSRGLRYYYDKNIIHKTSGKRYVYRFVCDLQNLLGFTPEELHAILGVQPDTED
Summary of the method: as §1

SPDEF = molecular target: T4, SPDEF (Homo sapiens, UniProt O95238 1-335)
T4 sequence: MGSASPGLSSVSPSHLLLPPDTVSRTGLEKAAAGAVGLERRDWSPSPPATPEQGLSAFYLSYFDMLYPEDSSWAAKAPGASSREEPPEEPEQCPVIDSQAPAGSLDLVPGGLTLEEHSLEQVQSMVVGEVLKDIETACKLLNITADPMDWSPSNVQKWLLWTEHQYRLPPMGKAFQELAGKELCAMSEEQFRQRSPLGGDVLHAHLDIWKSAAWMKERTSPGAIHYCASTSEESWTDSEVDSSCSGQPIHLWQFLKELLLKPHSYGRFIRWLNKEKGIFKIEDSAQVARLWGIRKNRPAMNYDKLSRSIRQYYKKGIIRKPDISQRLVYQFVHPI
Summary of the method: as §1

ETV7 = molecular target: T5, ETV7 (Homo sapiens, UniProt Q9Y603 1-341)
T5 sequence: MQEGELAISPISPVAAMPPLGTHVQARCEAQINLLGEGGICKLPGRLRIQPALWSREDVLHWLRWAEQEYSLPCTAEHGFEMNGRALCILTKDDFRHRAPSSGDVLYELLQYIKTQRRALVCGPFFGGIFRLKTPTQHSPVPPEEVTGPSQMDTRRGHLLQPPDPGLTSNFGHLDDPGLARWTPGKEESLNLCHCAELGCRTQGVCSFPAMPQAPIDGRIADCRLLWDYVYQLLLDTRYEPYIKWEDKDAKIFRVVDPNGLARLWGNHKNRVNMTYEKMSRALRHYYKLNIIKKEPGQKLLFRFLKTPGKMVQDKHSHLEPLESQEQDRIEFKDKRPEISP
Summary of the method: as §1

ELF5 = molecular target: T6, ELF5 (Homo sapiens, UniProt Q9UKW6-2 1-255)
T6 sequence: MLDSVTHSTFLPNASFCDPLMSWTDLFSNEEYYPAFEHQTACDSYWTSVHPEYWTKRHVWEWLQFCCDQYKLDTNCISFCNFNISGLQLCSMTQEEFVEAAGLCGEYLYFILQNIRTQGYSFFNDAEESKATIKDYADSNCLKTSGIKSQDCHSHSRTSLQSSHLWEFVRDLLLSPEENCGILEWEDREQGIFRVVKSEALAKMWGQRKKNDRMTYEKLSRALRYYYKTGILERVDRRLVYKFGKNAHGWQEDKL
Summary of the method: as §1

ETV3 = molecular target: T7, ETV3 (Homo sapiens, UniProt P41162-2 1-143)
T7 sequence: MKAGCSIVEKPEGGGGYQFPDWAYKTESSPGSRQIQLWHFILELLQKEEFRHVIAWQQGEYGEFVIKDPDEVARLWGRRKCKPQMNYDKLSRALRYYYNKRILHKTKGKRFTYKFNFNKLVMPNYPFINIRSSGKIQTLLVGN
Summary of the method: as §1

ETV6 = ETV6 (Homo sapiens, UniProt P41212 1-452)
ETV6, sequence (P41212 whole entry): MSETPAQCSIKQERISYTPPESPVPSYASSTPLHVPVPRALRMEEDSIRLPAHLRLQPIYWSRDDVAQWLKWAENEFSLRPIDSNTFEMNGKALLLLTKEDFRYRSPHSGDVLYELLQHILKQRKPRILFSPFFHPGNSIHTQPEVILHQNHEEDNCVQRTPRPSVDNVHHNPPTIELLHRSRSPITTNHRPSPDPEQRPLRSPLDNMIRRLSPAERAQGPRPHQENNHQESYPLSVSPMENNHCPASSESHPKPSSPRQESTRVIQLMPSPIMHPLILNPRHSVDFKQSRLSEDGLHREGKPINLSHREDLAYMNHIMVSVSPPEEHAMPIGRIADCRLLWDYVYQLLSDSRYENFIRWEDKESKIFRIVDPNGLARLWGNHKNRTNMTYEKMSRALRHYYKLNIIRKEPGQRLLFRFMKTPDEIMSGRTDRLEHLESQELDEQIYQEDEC
Summary of the method: as §1

## TCTGCA
ETV1
  binding signal: 1.26 fold enrichment (6-mer frequency, TF over GST control)
ERF
  binding signal: 1.29 fold enrichment (6-mer frequency, TF over GST control)
ETV3L
  binding signal: 1.42 fold enrichment (6-mer frequency, TF over GST control)
ETS2
  binding signal: 1.34 fold enrichment (6-mer frequency, TF over GST control)
SPDEF
  binding signal: 1.32 fold enrichment (6-mer frequency, TF over GST control)
ETV7
  binding signal: 1.28 fold enrichment (6-mer frequency, TF over GST control)
ELF5
  binding signal: 1.29 fold enrichment (6-mer frequency, TF over GST control)
ETV3
  binding signal: 1.2 fold enrichment (6-mer frequency, TF over GST control)
ETV6
  binding signal: 1.23 fold enrichment (6-mer frequency, TF over GST control)
